A selection follows.
aSyn 5UTR act – Activators working through SNCA 5'UTR binding (MLPCN); alpha-synuclein 5'UTR reporter, activators screen; activity score, % (tested at 7.5 µM), hits read low; actives 7.1% (n = 300,000); in the data active = activity score below about -60%
* marks the source's active call; other numbers are inactive results.

SMILES | aSyn 5UTR act
COC(=O)c1c(C)[nH]c(/C=N/Nc2ccccc2)c1C | -70.5*
Cc1ccc(/C=C/C(=O)NCc2cccs2)cc1 | -68.5*
Cc1ccc(S(=O)(=O)Oc2ccc(C)cc2/C=N/N=C2\NC(=O)C(C)S2)cc1 (stereo not drawn) | -66.2*
O=C(COc1ccc([N+](=O)[O-])cc1)NNC(=O)c1cccs1 | -78.0*
COc1ccc(/C=C/C(=O)c2ccc(Cl)s2)cc1O | -147.4*
CC(=O)c1ccc(OC(C)c2nc3ccccc3s2)cc1 (stereo not drawn) | -88.6*
Nc1ccc(C#Cc2c(-c3ccsc3)oc3ccc(N4CCOCC4)cc23)cc1 | -167.8*
O=C(NN1CCCCC1)c1cccc(COc2ccc(Cl)cc2)c1 | -167.4*
O=C(Nc1ccccc1F)Nc1ccc([N+](=O)[O-])cc1Cl | -125.4*
CCOc1ccc2nc(/N=C/c3c(C)[nH]n(-c4ccc(C)cc4)c3=O)sc2c1 | -143.0*
Nc1c(C(=O)Nc2ccccc2)sc2ncc([N+](=O)[O-])cc12 | -63.2*
CC1(C(=O)N/N=C/c2ccc([N+](=O)[O-])o2)CC1(Br)Br (stereo not drawn) | -95.8*
O=C(/C=C/c1ccco1)Nc1ccc(C(=O)N2CCOCC2)cc1 | -74.9*
CC(=O)OCC(=O)Nc1ccc(N=Nc2ccccc2)cc1 | -142.9*
CCc1ccc(C(=O)NCc2cccs2)s1 | -62.6*
Cn1cc(/C=N/n2cnc3scc(-c4ccc(Cl)cc4)c3c2=O)c2ccccc21 | 87.0
Cc1onc(-c2ccccc2Cl)c1C(=O)Nc1nc2c(s1)CCCC2 | -121.3*
CN(C)S(=O)(=O)c1ccc(NC(=O)c2cc3ccccc3o2)cc1 | -110.3*
Cn1c(O)c(N=Nc2ccc(F)cc2)c2ccccc21 | -62.0*
CCC1(C)N=C(c2ccc3c(c2)OCO3)CC(c2ccccc2O)N1 (stereo not drawn) | -286.1*
COC(=O)Cc1c(C)c2ccc(OCC(C)=O)c(C)c2oc1=O | -123.6*
Cc1ccc(-c2cc(N)nc(-c3ccccc3)c2)cc1 | -86.9*
COc1ccc2oc(=O)c(C(=O)Nc3cccc(C)c3)cc2c1 | -127.6*
COc1cc2c(cc1NC(=O)Cc1ccc(C)cc1)oc1ccccc12 | -129.8*
O=C1C2=C(c3ccccc31)[N+](=O)[C@@H]1CCCC[C@@H]1N2[O-] | -94.3*
SMILES | aSyn 5UTR act
Cc1cc(C(F)(F)F)c2c(N)c(C(=O)Nc3cc(C)on3)sc2n1 | -124.7*
O=C(Cc1ccccc1)Nc1ccc(CN2CCOCC2)cc1 | -86.7*
O=C(CSc1ccc(F)cc1)Nc1ccc(Br)cc1 | -148.8*
CCc1c(C)c2ccc(OCC(=O)OC(C)C)c(C)c2oc1=O | -106.5*
CC(=O)c1cnc(-c2ccccc2Cl)s1 | -81.6*
CN(C)CCCN(C(=O)c1ccc2c(c1)OCCO2)c1nc2cc3c(cc2s1)OCO3 | -91.6*
Cn1c(C(=O)Nc2ccc3c(c2)OCO3)cc2sccc21 | -244.7*
Brc1ccc(C2=CC(c3cccs3)n3ncnc3N2)cc1 (stereo not drawn) | -106.7*
CCCCc1nc2cc(C(=O)N3CCCC(COC)C3)ccc2o1 (stereo not drawn) | -86.2*
C/C(=N/NC(=O)c1ccc(C)s1)c1ccncc1 | -87.4*
O=C(NC1CCCCC1)c1ccc(-c2ccccc2[N+](=O)[O-])o1 | -83.3*
O=C1c2ccccc2C(=O)C1c1ccc2ccccc2n1 | 94.4
Cc1ccccc1Nc1nnc(SCC(=O)NC(=O)Nc2ccc3c(c2)OCCO3)s1 | -85.6*
O=C(Nc1cc(Cl)cc(Cl)c1)c1cccc(OC(F)F)c1 | -97.7*
COc1cccc(-c2cc(C(=O)N3C(C)CCCC3C)no2)c1 (stereo not drawn) | -147.5*
COc1cccc(NC(=O)c2ccc(C(=O)c3ccccc3)o2)c1 | -147.3*
CNC(C)C#Cc1ccc2c(=O)c3ccccc3oc2c1 (stereo not drawn) | -244.5*
Cc1cc(C)c2cccc(NC(=S)NC(=O)c3ccccc3)c2n1 | -76.4*
O=C(N/N=C/c1cc2c3c(c1O)CCCN3CCC2)c1ccccc1O | 104.3
O=C(CCNC(=O)c1ccc(Cl)cc1)NCCC1=CCCCC1 | -124.4*
Cc1ccnc(NC(=O)c2cccs2)c1 | -117.8*
O=C(COc1ccc([N+](=O)[O-])cc1)Nc1nc(-c2ccccn2)cs1 | 56.9
Cc1cccc(NC(=O)c2cc3ccccc3c(=O)o2)n1 | -190.7*
Cc1ccc(Sc2ncccc2COC(=O)NC(C)C)cc1 | -89.1*
COc1ccc(C(=O)/C(=C\c2ccco2)N2C=CC=CC2=C(C#N)C#N)cc1 | 76.6
SMILES | aSyn 5UTR act
CCS(=O)(=O)Nc1cccc(C2=NN(C(=O)c3ccco3)C(c3ccco3)C2)c1 (stereo not drawn) | -73.4*
COc1ccc(NC(=O)c2[nH]c(C)c(C(C)=O)c2C)cc1Cl | -76.8*
Cc1cc(Nc2ccccc2)n2nc(C)c(-c3ccccc3)c2n1 | -64.0*
O=C(CSc1nc2ccccc2o1)Nc1ccc(N2CCOCC2)c(Cl)c1 | -164.9*
CCC(Sc1nc2n[nH]c(C)c2c(=N)n1-c1cccc(Cl)c1C)C(=O)N(CC)CC (stereo not drawn) | 50.8
O=C(c1ccccc1)c1nn(-c2ccc(Cl)cc2)c(=O)cc1C(F)(F)F | -219.1*
C/C(CC(=O)Nc1cc(C)ccn1)=N\NC(=O)C(=O)Nc1cccc(C)c1 | -74.3*
O=C(c1ccco1)N1CCN(C(=O)N2c3ccccc3Sc3ccccc32)CC1 | 80.9
COc1ccccc1/C=C/C=N/NC(=O)c1ccco1 | -111.6*
O=c1[nH]cnc2scc(-c3ccc(-c4ccccc4)cc3)c12 | -87.5*
Cn1cccc1/C=N/NC(=O)c1ccccn1 | -70.9*
CC(C)(C)c1ccc(OCC(=O)N2CCCCCC2)c(Br)c1 | -143.9*
Clc1ncnc2c1oc1ccccc12 | -61.9*
CCOc1ccc(-c2nnc(SCC(=O)Nc3ccc4c(c3)c3ccccc3n4CC)n2N)cc1 | 84.2
CN(C)c1ccc(N=C/C=C2\N(C)c3ccccc3C2(C)C)cc1 | -114.4*
CCOC(=O)c1c(C)[nH]c2cc(Br)c(O)cc12 | -92.3*
Cc1ccc(C(=O)Nc2ccc(N3CCOCC3)cc2)cc1 | -95.4*
CCCCOC(=O)c1ccc(Nc2ncnc3nc[nH]c23)cc1 | -118.2*
COc1cccc(-c2cc(C(=O)NCC3CCCO3)on2)c1 (stereo not drawn) | -63.9*
COC(=O)Nc1ccc(OCc2ccccc2)cc1 | -111.5*
CC(C)C(=O)NC(c1ccc(Cl)cc1Cl)c1ccc2cccnc2c1O (stereo not drawn) | 92.3
Cc1ccc(NC(=O)CSCc2ccc(F)cc2)cc1 | -81.4*
Nc1c(C(=O)Nc2ccc3c(c2)OCCO3)nnn1Cc1ccc(F)cc1 | -178.8*
COc1cccc(-c2noc(-c3cccs3)n2)c1 | -75.2*
Cc1[nH]c(N=Nc2ccccc2)nc1N=Nc1ccccc1 | 62.7
SMILES | aSyn 5UTR act
Cc1nc(C)c(-c2csc(NCc3ccco3)n2)s1 | -99.4*
CCOc1ccc(-c2cc(CCCC(=O)NCc3ccc(C)cc3)no2)cc1 | 80.7
COc1cccc(OCc2cc(C(=O)N3CCNC(=O)C3Cc3ccccc3)no2)c1 (stereo not drawn) | -74.4*
OCc1ccc(O)c2ncccc12 | 65.6
Cc1ccnc(Sc2ccc([N+](=O)[O-])cn2)n1 | -72.3*
COc1cccc(CNc2ccc(F)c(Cl)c2)c1O | -183.8*
CN(C)/N=C/c1ccc(N2CCOCC2)cc1 | -96.4*
Cc1ccc2[nH]c(=O)c(-c3nc4ccccn4c3NCc3ccco3)cc2c1 | -100.4*
COc1ccccc1C(=O)Nc1ccc(-c2nnn(CC(=O)N3CCN(C(=O)c4ccco4)CC3)n2)cc1 | -79.0*
COC(=O)c1c(NC(=O)c2nc3ccccc3s2)sc2c1CC(C)(C)NC2(C)C | 104.2
O=C(Nc1ccon1)c1cc2c(s1)CCCCCC2 | -166.8*
O=C(Nc1ccc2c(c1)OCO2)Nc1ccccn1 | -85.8*
Cn1cccc1C(=O)N/N=C/c1c(Cl)cccc1Cl | -99.9*
CCN1CCN(C(CNC(=O)c2ccc3c(c2)OCO3)c2cccnc2)CC1 (stereo not drawn) | -68.6*
